Reference: PubChem BioAssay (NCATS)
Records with an inconclusive call do not appear. Entries that show only a call come without a potency. Active and inactive are the calls of the source. Calls follow the shape of the dose curve; as a rule, active = well fitted inhibition curve with a large enough effect; inconclusive = small, poorly fitted or top-dose-only effect; inactive = no such curve, though single readings can be large or run the other way.

Test: qHTS assay for measurement of the activity of small molecule inhibitors on Zika virus induced Caspase-3 activity in human iPSC derived neural progenitor cells (hNPCs) (AID 1224857); also: nearly all actives have a fitted effect of over 65% in size
Settings: hNPCs ZIKV-induced caspase-3/7, Caspase-Glo luminescence, 6 h; series mostly up to 45.7 µM
Summary of the method: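 In medium with heparin 2 ug/ml and cyclopamine 2 uM, hNPCs (350 cells/well) received compound for one hour and then Zika virus at 2 FFU/cell; caspase activity was measured by Caspase-Glo 3/7 luminescence 6 h post-infection.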

Compound	Potency
ClCc1cccc(Cl)c1	inactive
ClCCCN1CCN(c2cccc(Cl)c2)CC1	inactive
CC[C@H]1C[C@H]2[C@@H]3CCC4=CC(=O)CC[C@@H]4[C@H]3CC[C@]2(C)[C@H]1O	inactive
CC(Cc1ccccc1)NCCCCl (stereo unspecified)	inactive
CN(C)CCc1c[nH]c2cccc(O)c12	inactive
N#Cc1nn(-c2c(Cl)cc(C(F)(F)F)cc2Cl)c(N)c1S(=O)C(F)(F)F (stereo unspecified)	inactive
CCCCCCCCC(=O)NCc1ccc(O)c(OC)c1	inactive
OC(c1ccccc1)(c1ccccc1)C1CCNCC1	inactive
CCCCCCCCCCCC[N+](C)(C)CCOc1ccccc1	inactive
CCOC(C(=O)OCCN(C)C)(c1ccccc1)c1ccccc1	inactive
CC(CC(C(N)=O)(c1ccccc1)c1ccccc1)N(C)C (stereo unspecified)	inactive
NC(=O)CN1CCCC1=O	inactive
CCOC(=O)C(c1c(O)c2ccccc2oc1=O)c1c(O)c2ccccc2oc1=O	inactive
C[N+]1(CCC(C(N)=O)(c2ccccc2)c2ccccc2)CCCCC1	inactive
CN(C)C(=O)Oc1cc(OC(=O)N(C)C)cc(C(O)CNC(C)(C)C)c1 (stereo unspecified)	inactive
CC(CC(C#N)(c1ccccc1)c1ccccc1)N(C)C (stereo unspecified)	inactive
CC[C@H](O)C(C[C@H](C)N(C)C)(c1ccccc1)c1ccccc1	inactive

Compound	Potency
C#C[C@]1(O)C=C[C@H]2[C@@H]3CCC4=CC(=O)CC[C@@H]4[C@H]3CC[C@@]21CC	inactive
O=c1[nH]c2cc(Cl)ccc2n1C1CCNCC1	inactive
COc1ccc(OC)c(CC(C)N)c1 (stereo unspecified)	inactive
O=C1CN2CCOC2(c2ccccc2Cl)c2cc(Cl)ccc2N1 (stereo unspecified)	inactive
Clc1ccc(C(OCCN2CCCCC2)c2ccccc2)cc1 (stereo unspecified)	inactive
CCC(=O)C(CCN(C)C)(c1ccccc1)c1ccccc1	inactive
c1cc2c(c(N3CCNCC3)c1)OCCO2	inactive
CC(C)C(Br)C(=O)NC(N)=O (stereo unspecified)	inactive
CCc1cc(OC)c(C[C@H](C)N)cc1OC	inactive
CNC(C)Cc1ccc2c(c1)OCO2 (stereo unspecified)	inactive
CC[C@H]1C[C@@H]2C[C@H]3c4[nH]c5ccc(OC)cc5c4CCN(C2)[C@@H]13	inactive
c1ccc2nc(N3CCNCC3)ccc2c1	inactive
CN(C)CCc1c[nH]c2ccc(O)cc12	inactive
Cc1nnc2n1-c1sc(CCc3ccc(CC(C)C)cc3)cc1C(c1ccccc1Cl)=NC2C (stereo unspecified)	inactive
CNC(=O)Oc1cccc2ccccc12	inactive
COc1ccc(CN2CCNCC2)c(OC)c1OC	inactive

Test: qHTS assay for measurement of the activity of small molecule inhibitors on Zika virus induced Caspase-3 activity in human astrocytoma cells (AID 1224859)
Settings: SNB-19 ZIKV-induced caspase-3/7, luminescence, 6 h; series mostly up to 45.7 µM
Summary of the method: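 A cell-based luminescent caspase-3/7 assay used SNB-19 cells infected with ZIKV (2 FFU/cell) for 6 h following 1 h compound pretreatment.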

Compound	outcome
ClCc1cccc(Cl)c1	inactive
ClCCCN1CCN(c2cccc(Cl)c2)CC1	inactive
CC[C@H]1C[C@H]2[C@@H]3CCC4=CC(=O)CC[C@@H]4[C@H]3CC[C@]2(C)[C@H]1O	inactive
CC(Cc1ccccc1)NCCCCl (stereo unspecified)	inactive
CN(C)CCc1c[nH]c2cccc(O)c12	inactive
N#Cc1nn(-c2c(Cl)cc(C(F)(F)F)cc2Cl)c(N)c1S(=O)C(F)(F)F (stereo unspecified)	inactive
CCCCCCCCC(=O)NCc1ccc(O)c(OC)c1	inactive
OC(c1ccccc1)(c1ccccc1)C1CCNCC1	inactive
CCCCCCCCCCCC[N+](C)(C)CCOc1ccccc1	inactive
CCOC(C(=O)OCCN(C)C)(c1ccccc1)c1ccccc1	inactive
CC(CC(C(N)=O)(c1ccccc1)c1ccccc1)N(C)C (stereo unspecified)	inactive
NC(=O)CN1CCCC1=O	inactive
CCOC(=O)C(c1c(O)c2ccccc2oc1=O)c1c(O)c2ccccc2oc1=O	inactive
C[N+]1(CCC(C(N)=O)(c2ccccc2)c2ccccc2)CCCCC1	inactive
CN(C)C(=O)Oc1cc(OC(=O)N(C)C)cc(C(O)CNC(C)(C)C)c1 (stereo unspecified)	inactive
CC(CC(C#N)(c1ccccc1)c1ccccc1)N(C)C (stereo unspecified)	inactive
CC[C@H](O)C(C[C@H](C)N(C)C)(c1ccccc1)c1ccccc1	inactive

Compound	outcome
C#C[C@]1(O)C=C[C@H]2[C@@H]3CCC4=CC(=O)CC[C@@H]4[C@H]3CC[C@@]21CC	inactive
O=c1[nH]c2cc(Cl)ccc2n1C1CCNCC1	inactive
COc1ccc(OC)c(CC(C)N)c1 (stereo unspecified)	inactive
O=C1CN2CCOC2(c2ccccc2Cl)c2cc(Cl)ccc2N1 (stereo unspecified)	inactive
Clc1ccc(C(OCCN2CCCCC2)c2ccccc2)cc1 (stereo unspecified)	inactive
CCC(=O)C(CCN(C)C)(c1ccccc1)c1ccccc1	inactive
c1cc2c(c(N3CCNCC3)c1)OCCO2	inactive
CC(C)C(Br)C(=O)NC(N)=O (stereo unspecified)	inactive
CCc1cc(OC)c(C[C@H](C)N)cc1OC	inactive
CNC(C)Cc1ccc2c(c1)OCO2 (stereo unspecified)	inactive
CC[C@H]1C[C@@H]2C[C@H]3c4[nH]c5ccc(OC)cc5c4CCN(C2)[C@@H]13	inactive
c1ccc2nc(N3CCNCC3)ccc2c1	inactive
CN(C)CCc1c[nH]c2ccc(O)cc12	inactive
Cc1nnc2n1-c1sc(CCc3ccc(CC(C)C)cc3)cc1C(c1ccccc1Cl)=NC2C (stereo unspecified)	inactive
CNC(=O)Oc1cccc2ccccc12	inactive
COc1ccc(CN2CCNCC2)c(OC)c1OC	inactive
